Shown are actives, neighbours in structure and some others; about 8.1% of the full set was active somewhere.
SW480 rereplic – inducers of DNA re-replication in SW480 colon cancer cells | SW480 DNA re-replication, Hoechst DNA content imaging, 48 h | Potency, µM (doses to about 46.1 µM), for the others: at the top dose re-replication activation, actives largely listed as activators | 340,000 tested, 1.8% active; also: % of control where 0% means no effect; nearly all actives have a fitted effect of over 55% in size
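First, 250 cells per well were seeded. Next, compound or vehicle (23 nL) was pinned in, plates sat 48 hr at 37 C. Finally Hoechst was added for 40 min before fluorescence scanning.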
KB-V1 MDR tox – KB-V1 MDR subline cytotoxicity | KB-V1 MDR cells viability, CellTiter-Glo, 72 h | Potency, µM (titrated, usually from 46.1 µM), most hits filed as cytotoxic | 400,000 tested, 3.4% active | AID 1347076; also: % is scaled to controls: 0 for no effect and ±100 for the full control effect; nearly all actives have a fitted effect of over 60% in size
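KB-V1, DMEM (no phenol red) + 10% FBS; cpd pin-transferred, titration series; 72 h, 37 degrees C; CellTiter-Glo, luminescence. Data normalized, curve-fit.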
ELG1 repair inh – ELG1-dependent DNA repair inhibition. HEK293T ELG1-luciferase reporter, luminescence, 16 h; DNA damage induced by 5-fluorouridine. Potency, µM (top dose mostly 46.1 µM), inactives show at the top dose activity change, negative = inhibition, most hits filed as inhibitors. 330,000 tested, 2.3% active. AID 504467; also: % is scaled to controls: 0 for no effect and ±100 for the full control effect; nearly all actives have a fitted effect of over 55% in size
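Cells (2,000 per well) received 5-fluorouridine plus test compound or DMSO and were incubated 16 hr at 37 °C, 5% CO2. Luciferase activity was read by luminescence 30 min after ONE-Glo addition; signal suppression marked inhibition of damage-induced ELG1 function.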
KB-3-1 tox – kills parental KB-3-1 adenocarcinoma cells | KB-3-1 viability, CellTiter-Glo ATP luminescence, 72 h | Potency, µM (doses to about 46.1 µM), hits mostly cytotoxic | 400,000 tested, 1.4% active | AID 1347075; also: % is scaled to controls: 0 for no effect and ±100 for the full control effect; nearly all actives have a fitted effect of over 60% in size
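Multi-concentration cytotoxicity screen in KB-3-1 cells grown in DMEM lacking phenol red with 10% FBS. After 72 h at 37 °C with compound, ATP-dependent luminescence was recorded.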
MCF10A rereplic – induces DNA re-replication in MCF 10a normal breast cells; AID 624296; MCF 10A DNA re-replication, Hoechst nuclear intensity, 48 h; Potency, µM (series often up to 46.1 µM), for the others: top-dose activity, positive = re-replication, most hits filed as activators; 350,000 tested, 2.9% active; also: % of control where 0% means no effect; nearly all actives have a fitted effect of over 50% in size
* hit, by the source's call; [ ] = another dose, or the depositor's remark. Calls follow the shape of the dose curve; as a rule, active = well fitted curve in the direction sought with a large enough effect; inconclusive = small, poorly fitted or top-dose-only effect, or another doubt; inactive = no such curve, though single readings can be large; an effect the other way counts as inactive or inconclusive. Potency is read from the fitted curve at half-maximal effect.

Cc1ccc(S(=O)(=O)/N=C2\C=C(NS(=O)(=O)c3ccccc3)C(=O)c3ccccc32)c(C)c1 was read as SW480 rereplic -8%, KB-V1 MDR tox inactive, KB-3-1 tox inactive and MCF10A rereplic inconclusive.
N#Cc1c(N)nc2c(c1-c1ccc(F)cc1)CCC2 was read as SW480 rereplic inconclusive, KB-V1 MDR tox inactive, ELG1 repair inh -11%, KB-3-1 tox inactive and MCF10A rereplic 13µM*.
O=S(=O)(NC1C2CC3CC(C2)CC1C3)c1ccccc1 (stereo not given) was read as SW480 rereplic 0%, KB-V1 MDR tox inactive, ELG1 repair inh -5%, KB-3-1 tox inactive and MCF10A rereplic 1%.
`COc1cccc(CC(=O)Nc2c(C(=O)N3CCN(c4ccccc4F)CC3)oc3ccccc23)c1` gave KB-V1 MDR tox inconclusive and KB-3-1 tox 16µM*.
Cc1ccc(C)c(C(=O)NC(C)CCc2ccccc2)c1 (stereo not given) was read as SW480 rereplic 11%, KB-V1 MDR tox inactive, ELG1 repair inh 3%, KB-3-1 tox inactive and MCF10A rereplic 2%.
`COc1ccc(N2CCN(C(=O)CCS(=O)(=O)c3ccc4c(c3)NC(=O)C(C)S4)CC2)cc1` (stereo not given) gave SW480 rereplic -13%, KB-V1 MDR tox inactive, ELG1 repair inh -10%, KB-3-1 tox inactive and MCF10A rereplic 1%.
Screening O=C(Nc1cccc(Cl)c1)c1cc2c(=O)[nH]c3ccccc3c2s1 returned KB-V1 MDR tox inactive and KB-3-1 tox inactive.
`O=C(NN=Cc1ccccc1O)c1cccc([N+](=O)[O-])c1` gave SW480 rereplic 0.58µM*, KB-V1 MDR tox inconclusive, KB-3-1 tox inconclusive and MCF10A rereplic 1%.
Screening CC(C)NS(=O)(=O)c1ccc(OCC(=O)Nc2ccc(F)cc2F)cc1 returned SW480 rereplic -4%, KB-V1 MDR tox 16µM*, ELG1 repair inh -17%, KB-3-1 tox inactive and MCF10A rereplic 0%.
`Cc1nc2ncnn2c(N2CCC(C(=O)NC3CCCC3)CC2)c1Cc1ccccc1` gave SW480 rereplic 5%, KB-V1 MDR tox inactive, ELG1 repair inh -4%, KB-3-1 tox inactive and MCF10A rereplic -4%.
Screening Cc1ccccc1CSCCNC(=O)CSCc1ccc([N+](=O)[O-])cc1 returned SW480 rereplic -13%, KB-V1 MDR tox 16µM*, ELG1 repair inh -12%, KB-3-1 tox inactive and MCF10A rereplic -2%.
COc1ccc(-c2nnc(NC(=O)Nc3ccc4ccccc4c3)s2)cc1OC was read as KB-V1 MDR tox inactive and KB-3-1 tox inactive.
For COc1ccc(-c2nn3c(=O)cc(CN4CCN(C(=O)c5ccc(C(C)(C)C)cc5)CC4)nc3s2)cc1 the results were KB-V1 MDR tox inactive and KB-3-1 tox inactive.
CC(=O)C1=C(C)N(Cc2ccco2)C(=O)C1(NC(=O)C1CCCCC1)C(F)(F)F (stereo not given) was read as SW480 rereplic 9%, KB-V1 MDR tox 18µM*, ELG1 repair inh 7%, KB-3-1 tox inactive and MCF10A rereplic -1%.
COc1cc2c(cc1OC)C(C(=O)N1CCN(c3ccccc3)CC1)C(c1cccs1)N(C)C2=O (stereo not given) was read as SW480 rereplic 1%, KB-V1 MDR tox inactive, ELG1 repair inh 18µM*, KB-3-1 tox inactive and MCF10A rereplic 0%.
`CC1(C)CC(N(Cc2ccc(F)cc2)C(=O)c2ccc(F)cc2)CCO1` (stereo not given) gave SW480 rereplic -11%, KB-V1 MDR tox inactive, ELG1 repair inh inconclusive, KB-3-1 tox inactive and MCF10A rereplic 15%.
Screening CO/N=C/NC(=O)Cc1cn(-c2ncc(C(F)(F)F)cc2Cl)c2ccccc12 returned SW480 rereplic 2%, KB-V1 MDR tox 13µM*, ELG1 repair inh -22%, KB-3-1 tox inconclusive and MCF10A rereplic -15%.
Screening CCC(C)CCN1C(Nc2ccccc2)=NC[C@@H]1Cc1ccccc1 (stereo not given in full) returned SW480 rereplic 1%, KB-V1 MDR tox inconclusive, ELG1 repair inh 7%, KB-3-1 tox inactive and MCF10A rereplic 17%.
O=c1c2ccccc2nc2n1-c1ccccc1CCC2 was read as SW480 rereplic 2%, KB-V1 MDR tox inconclusive, ELG1 repair inh 8%, KB-3-1 tox inactive and MCF10A rereplic 22%.
For O=C1CSC(=S)N1N=Cc1ccc(Cl)s1 the results were SW480 rereplic 0%, KB-V1 MDR tox inactive, KB-3-1 tox inactive and MCF10A rereplic 24%.
Cc1c[n+](CC(=O)c2ccccc2)c(C)cn1 was read as SW480 rereplic -5%, KB-V1 MDR tox inconclusive, ELG1 repair inh 27%, KB-3-1 tox inactive and MCF10A rereplic 1%.
`O=C(c1cccc(Cl)c1)n1nc(-c2ccco2)nc1NCc1cccs1` gave KB-V1 MDR tox inactive and KB-3-1 tox inconclusive.
COc1ccc(C2C(C(=O)N3CCN(c4ccccc4)CC3)c3ccccc3C(=O)N2C)cc1 (stereo not given) was read as SW480 rereplic -5%, KB-V1 MDR tox inconclusive, ELG1 repair inh 21µM*, KB-3-1 tox inactive and MCF10A rereplic -1%.
For CCOc1ccc(NC(=O)CN2CCCC2c2cccs2)cc1S(=O)(=O)N1CCCCC1 (stereo not given) the results were SW480 rereplic 9%, KB-V1 MDR tox inactive, ELG1 repair inh 15µM*, KB-3-1 tox inconclusive and MCF10A rereplic 11%.
O=C1C(Nc2cccc(O)c2)=C(N2CCCCC2)C(=O)c2ccccc21 was read as SW480 rereplic 1%, KB-V1 MDR tox inactive, ELG1 repair inh 13µM*, KB-3-1 tox inconclusive and MCF10A rereplic 3%.
For O=C1c2[nH]nc(-c3ccccc3O)c2C(c2cccc(Br)c2)N1Cc1ccncc1 (stereo not given) the results were KB-V1 MDR tox inconclusive and KB-3-1 tox 2.6µM*.
For COc1ccc(Nc2nc(N3CCCCC3)c3ccccc3n2)cc1 the results were SW480 rereplic 7%, KB-V1 MDR tox 21µM*, ELG1 repair inh -1%, KB-3-1 tox inconclusive and MCF10A rereplic 19%.
For CC1CCN(Cc2c(O)ccc3c(=O)c(-c4cccc(Cl)c4)c(C(F)(F)F)oc23)CC1 the results were KB-V1 MDR tox inactive and KB-3-1 tox inactive.
For Cc1ccc(C2(C)NC(=O)N(CC(=O)Nc3ccccc3C(=O)NC3CCCC3)C2=O)cc1 (stereo not given) the results were SW480 rereplic 0%, KB-V1 MDR tox inactive, ELG1 repair inh 1%, KB-3-1 tox inactive and MCF10A rereplic 10%.
O=C(Nc1cccc(Cl)c1)N1CCSc2cc(Cl)ccc21 was read as SW480 rereplic 1%, KB-V1 MDR tox 18µM*, ELG1 repair inh -9%, KB-3-1 tox inactive and MCF10A rereplic 3%.
For Cc1cc(O)c(CN2CCN(S(=O)(=O)c3cccs3)CC2)cc1C(C)C the results were SW480 rereplic 2%, KB-V1 MDR tox inconclusive, ELG1 repair inh 11µM*, KB-3-1 tox inactive and MCF10A rereplic 10%.

Compound activity: PubChem, National Center for Advancing Translational Sciences (NCATS)
